High-throughput results from PubChem.
OPRM1-OPRD1 inv: inverse agonists of human mu-delta opioid receptor heterodimerization; cell-based MOR-DOR heterodimer luminescence, inverse agonism; inhibition, % at 9.3 µM; AID 504357; 340,000 tested, 0.21% active; in the data active = inhibition above about 22%, passing the limit was not always enough
HTR5A ag: activates human HTR5A in OPRM1-OPRD1 agonist counter-screen | activation, % at 9.3 µM | 340,000 tested, 0.61% active | HTR5A agonist assay, luminescence, cell-based | P47898; in the data active = activation mostly above about 9.5%, no sharp cut-off; inactive = mostly below about 7.6%
Target sequence (P47898 whole entry, looked up): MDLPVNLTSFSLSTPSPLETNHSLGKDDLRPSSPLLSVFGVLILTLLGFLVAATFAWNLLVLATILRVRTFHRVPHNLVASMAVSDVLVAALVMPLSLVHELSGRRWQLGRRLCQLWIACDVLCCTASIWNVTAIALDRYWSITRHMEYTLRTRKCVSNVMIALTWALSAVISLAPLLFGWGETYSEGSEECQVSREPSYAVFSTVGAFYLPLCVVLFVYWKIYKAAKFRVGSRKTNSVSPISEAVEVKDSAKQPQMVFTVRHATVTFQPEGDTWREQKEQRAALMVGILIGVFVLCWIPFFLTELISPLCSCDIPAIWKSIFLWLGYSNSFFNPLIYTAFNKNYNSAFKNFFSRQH
HTR5A inv ag: counter-screen for OPRM1-OPRD1 inverse agonists: human HTR5A inverse agonism. P47898. HTR5A cell line, luminescence. inhibition, % at 9.3 µM. 340,000 tested, 0.083% active. AID 504634; in the data active = inhibition mostly above about 23%, no sharp cut-off; inactive = mostly below about 18%
OPRM1-OPRD1 ag: OPRM1-OPRD1 heterodimerization agonism; AID 504326; 340,000 tested, 0.3% active; P35372+P41143; activation, % at 9.3 µM; cells, luminescence; in the data active = activation above about 18%
Numbers stand for hits; i = inactive. Shown are actives, neighbours in structure and some others; about 1.1% of the full set was active somewhere.

SMILES | OPRM1-OPRD1 inv | HTR5A ag | HTR5A inv ag | OPRM1-OPRD1 ag
CC(c1ccccc1)n1cc(C(=O)NCC2COc3ccccc3O2)nn1 (centres undefined) | i | 12.2 | i | i
CC(=O)c1cccc(NC(=O)c2cc(-c3ccc(F)cc3)on2)c1 | i | 10 | i | i
CCOC(=O)/C(=C\c1cccnc1)C(=O)c1cc(C(C)=O)c(Nc2ccccc2)s1 | 33 | i | i | i
NNc1nc(-c2ccccc2)cc(-c2ccccc2)n1 | 52 | i | 43 | i
Fc1ccc(-c2csc(=S)[nH]2)cc1 | i | i | i | i
Cc1ccc2c(c1)C(CCN)C(=O)N2Cc1ccccc1 (centres undefined) | 64.7 | i | 56.7 | i
COc1ccc(-c2nn(Cc3ccccc3)cc2C(=O)N2CCN(c3ncccn3)CC2)cc1OC | i | 12 | i | i
O=C(/C=C/c1ccc(Br)cc1)NC1CCCCCC1 | i | 14 | i | i
N#C/C(=C(/O)c1ccco1)c1nc2ccccc2[nH]1 | i | 11 | i | i
CCOC(=O)c1ccc(Nc2ncnc3c2cnn3C)cc1 | i | i | i | i
O=C(OCC(=O)c1ccccc1Br)c1ccccn1 | i | i | i | i
N#CC1=C2N=C(N)c3c(sc4c3CCCCC4)N2C2=C(C(=O)CCC2)C1c1ccccc1 (centres undefined) | i | i | i | i
Cc1ccc(C2=Nc3ccc(Br)cc3C(c3ccncc3)=NN2)cc1 | i | i | i | i
Cc1cc(NC(=S)N(Cc2ccc(Br)cc2)Cc2ccc(C(=O)O)cc2)ccc1Cl | i | 12.3 | i | i
C#CC(CC)(CC)NC(=S)Nc1ccc(S(N)(=O)=O)cc1 | i | i | i | i
COC(=O)c1c(NC(=O)CCC(=O)O)sc2c1CCCCC2 | i | 14 | i | i
C/C(=N\NC(=O)c1ccc2c(c1)OCO2)c1ccc(NC(=O)CCCC(=O)O)cc1 | i | i | i | i
COc1ccc(CN(C)c2ccc(S(=O)(=O)N3CCN(C)CC3)cc2[N+](=O)[O-])cc1OC | i | i | i | i
CC(C)CN(Cc1cc(=O)oc2cc(-c3ccccc3)c(O)cc12)CC(C)C | i | 17.3 | i | 20.1
CCOc1ccc(NC(=O)C2CCN(S(=O)(=O)c3ccc4c(c3)NC(=O)C(C)S4)CC2)cc1 (centres undefined) | i | 10.4 | i | i
CCC(NC(=O)Nc1nnc(C(F)(F)F)s1)(C(F)(F)F)C(F)(F)F | i | 11.7 | i | i
O=C(NCCO)C(=O)NCC1OCCCN1S(=O)(=O)c1cccs1 (centres undefined) | i | i | i | i
Cc1cc(O)cc(=O)n1CCc1ccccc1 | i | i | i | i
Cc1c(NS(=O)(=O)c2cc(C(=O)NCCN(C)C)ccc2Cl)c(=O)n(-c2ccccc2)n1C | i | i | i | i
O=C(Nc1ccccc1)C(Cl)C(=O)c1ccccc1 (centres undefined) | 96 | i | 51 | i
SMILES | OPRM1-OPRD1 inv | HTR5A ag | HTR5A inv ag | OPRM1-OPRD1 ag
Cc1cc(C)c(S(=O)(=O)N2CCCOC2CNC(=O)C(=O)NCCc2c[nH]c3ccccc23)c(C)c1 (centres undefined) | i | 12 | i | i
COc1ccccc1CN1CC(C(=O)NCc2cc(C)on2)CCC1=O (centres undefined) | i | i | i | i
Cc1c(NC(=O)c2ccc3c(c2)C(=O)N(CC2CCCO2)C3=O)cccc1C(=O)O (centres undefined) | i | 10 | i | i
O=C(N/N=C/c1ccc([N+](=O)[O-])cc1)c1cc(-c2ccc3c(c2)OCO3)n[nH]1 | i | 13 | i | i
CCOC(=O)c1ccccc1Nc1cn(C(C)=O)c2ccccc12 | i | i | i | i
Cc1ccc(-c2noc(CCC(=O)NCc3ccccc3CN3CCOCC3)n2)cc1 | i | 13.9 | i | i
Cn1c(CNC(=O)c2ccccc2F)nnc1SCC(=O)N1CCN(c2ccccc2)CC1 | i | 12.0 | i | i
Cc1ccc(Cn2nc(C)c(C(=O)NCC(c3cccs3)N3CCOCC3)c2Cl)cc1 (centres undefined) | i | i | i | i
CC1CCN(C(=O)COC(=O)Cc2ccc(Br)cc2)CC1 | i | i | i | i
CC(C)(C)C1CCc2sc(C(=O)NNC(=O)CCl)cc2C1 (centres undefined) | i | 57.0 | i | 38.3
CCOC(=O)C1(CC2CC2)CCN(Cc2cn[nH]c2-c2ccccc2)CC1 | i | i | i | i
Cc1ccccc1NC(=O)CN1C(=O)NC2(CCCCCCC2)C1=O | i | i | i | i
Cc1ccc(C(=O)Sc2cccccc2=O)cc1 | 40 | i | 34 | i
O=C(CN1C(=O)C(=O)c2ccccc21)OCN1C(=O)c2ccccc2C1=O | i | i | i | i
C[C@H](CO)N1C[C@H](C)[C@H](CN(C)Cc2ccc(-c3ccccc3)cc2)Oc2ccc(NS(=O)(=O)c3ccccc3)cc2CC1=O | i | 14 | i | i
Cn1cc(CN2CCC(n3nccc3NC(=O)CCc3ccccc3)CC2)cn1 | i | 10 | i | i
CCN(CC)CCN(C(=O)CCS(=O)(=O)c1ccccc1)c1nc2c(C)cc(C)cc2s1 | i | 13 | i | i
Cc1ccc(CSCC(=O)Nc2cc(S(=O)(=O)N3CCOCC3)ccc2OCC(F)(F)F)cc1 | i | i | i | i
COc1ccccc1N(CC(=O)NCCSCc1ccco1)S(=O)(=O)c1ccccc1 | i | i | i | i
CCS(=O)(=O)c1nc(S(=O)(=O)c2ccc(C)cc2)c(N2CCOCC2)s1 | i | 11 | i | i
CCC1Nc2ncnc(N3CCN(c4ccccc4)CC3)c2N(Cc2ccccc2)C1=O (centres undefined) | 59.9 | i | 49.0 | i
COc1ccc(CNS(=O)(=O)c2ccc(F)c(C(=O)Nc3ccccc3OC)c2)cc1 | i | 9.5 | i | i
COc1ccccc1CN1CCC(n2nccc2NC(=O)CCCc2ccccc2)CC1 | i | i | i | i
CSc1nccc(NC(=O)c2cccc(Br)c2)n1 | i | i | i | i
COc1ccc(CNC(=O)Cc2cccs2)cc1 | i | i | i | i
SMILES | OPRM1-OPRD1 inv | HTR5A ag | HTR5A inv ag | OPRM1-OPRD1 ag
Cn1c(C(=O)NCc2ccccn2)cc2c(=O)n(C)c3ccccc3c21 | i | 13.1 | i | i
COc1ccccc1N(CC(=O)NCCSc1ccccn1)S(=O)(=O)c1ccccc1 | i | 12.0 | i | i
COc1ccc(CNC(=O)c2ccncc2)cc1 | i | i | i | i
CC(=O)Nc1ccc(NC(=O)CSc2ncc(C(=O)Nc3ccccc3)c(=O)n2C)cc1 | i | i | i | i
COc1ccc(C(=O)c2sc3nc(-c4ccccc4)ccc3c2N)cc1OC | i | 18 | i | i
Cc1ccc2c(c1)c1c3n2CCN(C(=O)CN2CCN(C)CC2)C3CCC1 (centres undefined) | i | 9.1 | i | i
Cc1ccc2nc(NC(=O)Cc3cccs3)sc2c1 | i | i | i | i
COc1ccc(-c2nn(-c3ccccc3)cc2C#N)cc1 | i | 14 | i | i
CC(C)(C)OC(=O)N(CCc1ccccc1)Cc1ccccc1OCc1ccc(NC(=O)C2CCCC2)cc1 | i | i | i | i
